Shown are actives, neighbours in structure and some others; about 10% of the full set was active somewhere.
VP16 counter: counter-screen for ROR gamma inhibitors: Gal4-VP16 reporter; Potency, µM (titrated, usually from 53.6 µM), hits mostly inhibitors; actives 3.5% (n = 310,000); AID 2546; Drosophila S2 Gal4-VP16 UAS-luciferase, luminescence, 20 h;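 note: Gal4-VP16 expression switched on by copper sulfate through the metallothionein promoter; nearly all actives have a fitted effect of over 50% in size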
ELG1 DNA repair: ELG1-dependent DNA repair inhibition; HEK293T ELG1-luciferase reporter, luminescence, 16 h; DNA damage induced by 5-fluorouridine; Potency, µM (top dose mostly 46.1 µM), hits mostly inhibitors; actives 2.3% (n = 330,000); note: nearly all actives have a fitted effect of over 55% in size
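Quantitative HTS, concentration-response format. 2,000 cells/well co-treated with 5-fluorouridine and compound, 16 hr in 5% CO2 at 37 °C; ONE-Glo luminescence read after 30 min.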
RORgamma inh: blocks mouse ROR gamma transcriptional activity. Drosophila S2 Gal4-RORgamma UAS-luciferase reporter, 20 h. actives 5.4% (n = 310,000). P51450. Potency, µM (series often up to 53.6 µM), actives largely listed as inhibitors; note: nearly all actives have a fitted effect of over 60% in size
Target sequence (P51450 whole entry, looked up, the tested form may be a part): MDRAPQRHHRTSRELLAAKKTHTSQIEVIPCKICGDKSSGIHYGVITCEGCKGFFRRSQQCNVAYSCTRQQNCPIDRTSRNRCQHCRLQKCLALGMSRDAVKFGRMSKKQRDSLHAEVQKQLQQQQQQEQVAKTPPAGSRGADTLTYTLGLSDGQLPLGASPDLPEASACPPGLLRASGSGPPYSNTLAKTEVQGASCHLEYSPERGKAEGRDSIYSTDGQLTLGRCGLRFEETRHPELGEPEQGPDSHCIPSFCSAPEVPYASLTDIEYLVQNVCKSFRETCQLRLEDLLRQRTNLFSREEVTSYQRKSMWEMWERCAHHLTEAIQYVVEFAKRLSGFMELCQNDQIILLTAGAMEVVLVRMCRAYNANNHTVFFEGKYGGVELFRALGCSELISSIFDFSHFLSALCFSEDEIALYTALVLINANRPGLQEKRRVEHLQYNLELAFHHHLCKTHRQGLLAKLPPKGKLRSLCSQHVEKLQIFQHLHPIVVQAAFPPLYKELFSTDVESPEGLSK
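Read-out: Photinus luciferase luminescence; inhibitors lower reporter signal. Insect Schneider cells with Gal4-ROR gamma fusion under metallothionein promoter, UAS reporter; 700 uM final copper sulfate induction, 20 hr, ambient temperature.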
MCF10A rereplic: DNA re-replication induction in MCF 10a cells; MCF 10A DNA re-replication, Hoechst nuclear intensity, 48 h; Potency, µM (top dose mostly 46.1 µM), actives largely listed as activators; actives 2.9% (n = 350,000); AID 624296; note: nearly all actives have a fitted effect of over 50% in size
SW480 rerep: DNA re-replication induction in SW480 cells; AID 624297; actives 1.8% (n = 340,000); SW480 DNA re-replication, Hoechst DNA content imaging, 48 h; Potency, µM (doses to about 46.1 µM), hits mostly activators; note: nearly all actives have a fitted effect of over 55% in size
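250 cells/well; 23 nL cpd via pin tool; 48 hr, 37 C, 5% CO2; Hoechst 40 min; imager read of total nuclear intensity, ex 405/em 500-530 nm.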
Large screens that a line does not name were inactive. Calls come from the whole dose curve; as a rule, active = well fitted curve in the direction sought with a large enough effect; inconclusive = small, poorly fitted or top-dose-only effect, or another doubt; inactive = no such curve, though single readings can be large; an effect the other way counts as inactive or inconclusive.

Cc1cc(C)cc(NC(=S)Nc2ccc(Cl)c(Cl)c2)c1	VP16 counter inconclusive, ELG1 DNA repair inconclusive, RORgamma inh 10µM, MCF10A rereplic inconclusive, SW480 rerep inconclusive
Cc1ccc(-n2nc3ccc(N)cc3n2)cc1C	VP16 counter inconclusive, ELG1 DNA repair inconclusive, MCF10A rereplic 16µM, SW480 rerep 16µM
COc1ccc(C(=O)N/N=C/c2sc3ccccc3c2O)cc1	VP16 counter 4µM, ELG1 DNA repair inconclusive, RORgamma inh 2.2µM, MCF10A rereplic inconclusive, SW480 rerep 5.2µM
CCOC(=O)c1c(NC(=O)C2=C(C)NC(=S)NC2c2ccc(F)cc2)sc(C)c1C (centres undefined)	VP16 counter inconclusive, ELG1 DNA repair 7.3µM, RORgamma inh 13µM, MCF10A rereplic 18µM, SW480 rerep inconclusive
CC(C)(C)C(=O)Nc1cc2nn(-c3ccccc3)nc2cc1Cl	VP16 counter 3.5µM, ELG1 DNA repair inconclusive, RORgamma inh 0.63µM, MCF10A rereplic inconclusive, SW480 rerep 7.3µM
Cc1ccc(C)c(S(=O)(=O)c2c[nH]c(=S)[nH]c2=O)c1	none
O=c1cc2c(=O)oc3cc(O)c(O)oc3c2c(O)c1O	none
Cc1ccc(S(=O)(=O)N2CCN(c3nc(C)nc4sc(C)c(C)c34)CC2)cc1	none (no result: MCF10A rereplic, SW480 rerep)
COc1ccccc1/C=C/C=N/NC(=O)CCn1cnc2ccccc21	ELG1 DNA repair inconclusive, MCF10A rereplic inconclusive, SW480 rerep 21µM
COc1cccc(CNC(=O)COC(=O)C2CC3CCCC(C2)C3=O)c1 (centres undefined)	none (no result: VP16 counter, RORgamma inh)
COc1ccc(N2CCN(C(=O)c3ccc(COc4ccc([N+](=O)[O-])cc4)o3)CC2)cc1	ELG1 DNA repair 21µM, MCF10A rereplic inconclusive (no result: VP16 counter, RORgamma inh)
CC1Cn2c(nnc2-c2cccc(Cl)c2)S1 (centres undefined)	none
CC(/C=N/n1c(-c2ccco2)n[nH]c1=S)=C\c1ccco1	VP16 counter inconclusive, RORgamma inh inconclusive
CC(C)OCCCNC(=O)c1c(N)n(/N=C/c2ccccn2)c2nc3ccccc3nc12	ELG1 DNA repair 7.3µM, MCF10A rereplic 4.1µM, SW480 rerep 21µM
O=[N+]([O-])c1cccc(/C=N/n2c(C3CCCCC3)n[nH]c2=S)c1	VP16 counter 4.5µM, RORgamma inh 4µM
O=C(N/N=C/c1ccc[nH]1)c1cc(-c2ccc(Cl)cc2)nc2ccccc12	VP16 counter 5.6µM, ELG1 DNA repair inconclusive, RORgamma inh 1.4µM, MCF10A rereplic inconclusive, SW480 rerep inconclusive
CCCCCC(=O)N1CCCCC1	none
S=c1[nH]nc(-c2cc(-c3ccco3)[nH]n2)n1-c1ccccc1Cl	none
O=C(CNC(=O)c1ccccc1F)N/N=C\C=C\c1ccccc1	ELG1 DNA repair inconclusive
COc1ccc(N2C(=O)CC(N3CCCCC3)C2=O)cc1 (centres undefined)	VP16 counter inconclusive
Cc1cccc(-n2c(O)c(C=Nc3ccc(O)cc3)c3ccccc3c2=O)n1	ELG1 DNA repair inconclusive
N#CC(C(=S)Nc1ccccc1)c1nc2ccccc2[nH]1 (centres undefined)	VP16 counter 2.5µM, ELG1 DNA repair 13µM, RORgamma inh 1.1µM, MCF10A rereplic inconclusive, SW480 rerep inconclusive
CCN(C(=O)c1cccc(S(=O)(=O)N2CCCCC2)c1)C1CCS(=O)(=O)C1 (centres undefined)	none (no result: VP16 counter, RORgamma inh)
O=[N+]([O-])c1ccc(O)c(/C=N/NC(=S)Nc2ccc(Cl)cc2Cl)c1	VP16 counter 2.5µM, ELG1 DNA repair 2.9µM, RORgamma inh 2.5µM, SW480 rerep inconclusive
CC(=O)C1=C(C)NC(SCC(=O)c2ccccc2)=C(C#N)C1CC(C)C (centres undefined)	VP16 counter inconclusive, RORgamma inh 11µM, MCF10A rereplic inconclusive
Cc1ccc(/C=N/NC(=O)c2nnn(-c3nonc3N)c2-c2ccc3c(c2)OCO3)s1	VP16 counter 7.9µM, RORgamma inh 7.1µM
C=CCc1ccc(OCCOc2ccc(/C=N/n3cnnc3)cc2OCC)c(OC)c1	VP16 counter inconclusive, ELG1 DNA repair inconclusive, RORgamma inh 16µM
CCc1ccc(C(=O)NC(=S)Nc2ccc(N3CCOCC3)cc2)cc1	VP16 counter 18µM, ELG1 DNA repair inconclusive, RORgamma inh 5µM
COc1cccc(CNC(=O)C2CCC(CNc3c(N4CCC(C)CC4)c(=O)c3=O)CC2)c1 (centres undefined)	none
CCCC(c1nnnn1C(C)(C)C)N1CCN(C(=O)c2ccco2)CC1 (centres undefined)	none
CC(C)(C)OC(=O)NCCCC[C@H](NC(=O)c1[nH]cnc1C(=O)Nc1ccc(CNC(=O)OC(C)(C)C)cc1)C(=O)OC(C)(C)C	ELG1 DNA repair inconclusive, RORgamma inh inconclusive, MCF10A rereplic 4.1µM
COc1ccc(CCN2CC(C(=O)NCCc3ccccn3)CCC2=O)cc1 (centres undefined)	none
O=C(O)c1ccc2c(c1)C1C=CCC1C(c1cc3c(cc1Br)OCO3)N2 (centres undefined)	MCF10A rereplic inconclusive
Cc1ccc(S(=O)(=O)/C(=C/Cl)NC(=O)c2ccccc2)cc1	VP16 counter inconclusive, ELG1 DNA repair inconclusive, RORgamma inh inconclusive, MCF10A rereplic 4.1µM, SW480 rerep 13µM
COc1ccc(/C=C2\CCc3ccccc3C2=O)cc1OC	ELG1 DNA repair inconclusive, MCF10A rereplic inconclusive, SW480 rerep inconclusive
C(=C\c1ccccc1)/CSc1nnc(-c2ccccn2)n1Cc1ccco1	MCF10A rereplic 7.9µM, SW480 rerep 21µM (no result: VP16 counter)
CN1CCN(c2ccccc2NC(=O)c2ccc(Br)o2)CC1	RORgamma inh inconclusive
C=CCNC(=S)NNC(=O)COc1ccc2cc(Br)ccc2c1	VP16 counter inconclusive, ELG1 DNA repair inconclusive, RORgamma inh 3.2µM
CCN1C[C@@H]2[C@@H]3C(=O)N(C)C(=O)[C@@H]3[C@](C)(C1=O)N2C(=O)c1ccc(Cl)c(Cl)c1	none (no result: VP16 counter, ELG1 DNA repair, RORgamma inh)
CC(C)CC(NC(=O)c1ccc(Cl)cc1)C(=O)OCC(=O)c1ccc2c(c1)NC(=O)CO2 (centres undefined)	VP16 counter 7.1µM, ELG1 DNA repair inconclusive, RORgamma inh 11µM, MCF10A rereplic inconclusive, SW480 rerep inconclusive
CCCN(CC(=O)Nc1ccccc1C)C(=O)CC(NC(=O)c1ccccc1)c1ccccc1 (centres undefined)	ELG1 DNA repair inconclusive, SW480 rerep inconclusive (no result: VP16 counter, RORgamma inh)
CCOCCc1nnc(NC(=O)C(C)Oc2ccccc2)s1 (centres undefined)	none
Cc1ccc(-c2nnc(SCC(=O)N/N=C/c3ccccc3C(=O)O)n2-c2ccccc2)cc1	none (no result: MCF10A rereplic, SW480 rerep)
Cc1onc(-c2c(F)cccc2Cl)c1C(=O)NC1=NCCS1	VP16 counter 22.4µM, ELG1 DNA repair inconclusive, RORgamma inh 14.1µM
Cc1ccc(N2C(=O)c3ccc(C(=O)N4CCN(c5ccc(C)c(C)c5)CC4)cc3C2=O)cc1	none
Cc1ccc(-c2nc3ccccc3n2C)o1	VP16 counter inconclusive, ELG1 DNA repair inconclusive, RORgamma inh 11µM, SW480 rerep inconclusive
Cc1ccc2ccc3ccc(C)nc3c2n1	VP16 counter 0.56µM, RORgamma inh 0.25µM, MCF10A rereplic inconclusive, SW480 rerep inconclusive
COc1ccccc1CNC(=O)CN1C(=O)NC(c2ccccc2)(c2ccccc2)C1=O	ELG1 DNA repair inconclusive (no result: VP16 counter, RORgamma inh)
NC(N)=NC(N)=Nc1ccc(SC(F)(F)F)cc1	RORgamma inh inconclusive
Cc1cc(Nc2ccccc2)nc(-c2ccccc2O)n1	MCF10A rereplic inconclusive
CC(=O)c1ccc(N2CCN(C(=O)c3nn(Cc4ccccc4)c(=O)c4ccccc34)CC2)cc1	ELG1 DNA repair 9.2µM, MCF10A rereplic inconclusive
O=C1/C(=N\S(=O)(=O)c2cccs2)C([n+]2cccc(Cc3ccccc3)c2)=C([O-])c2ccccc21	VP16 counter inconclusive, ELG1 DNA repair 2.31µM, RORgamma inh inconclusive, SW480 rerep 8.2µM
CCOC(=O)N1CCN(C(=O)CSCc2ccc(C)cc2)CC1	RORgamma inh inconclusive, SW480 rerep 0.18µM
Cc1cc(C)nc(NC(=O)/C=C/c2ccccc2Cl)n1	ELG1 DNA repair inconclusive, RORgamma inh inconclusive

From PubChem
